Screens as filed in PubChem BioAssay.
Most compounds without a hit are left out; they make up all but 4.4% or so of the library.
tim23-1 inh = growth inhibitors of tim23-1 mutant yeast. S. cerevisiae tim23-1 growth, BacTiter-Glo luminescence, 24 h. inhibition, % at 20 µM. hit rate 1.3% among 330,000. AID 463212;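 active = growth inhibition of the mutant yeast at or above 50%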;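 note: temperature-sensitive mutant grown at 25 °C; plate controls were DMSO-treated mutant yeast for no effect and medium wells lacking yeast for full effect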
TIM10 inh = TIM10 yeast growth inhibition | hit rate 1.4% among 330,000 | S. cerevisiae TIM10 strain growth, BacTiter-Glo luminescence, 24 h | inhibition, % at 10 µM;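 active = inhibition of 40% or more at the single tested concentration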;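 note: wild-type TIM10 isogenic control strain grown at permissive 25 °C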
PfHsp90 yeast 2 = inhibits growth of yeast expressing Plasmodium falciparum Hsp90. S. cerevisiae expressing PfHsp90, BacTiter-Glo ATP, 48 h; yeast lacking PDR1 and PDR3 efflux regulators. hit rate 0.32% among 310,000. inhibition, % at 9.4 µM;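 active = every replicate shows inhibition above about 80%, whatever the replicate mean, limit read from the data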;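 note: 0% = DMSO neutral controls and 100% = 20 µM radicicol positive controls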
SKKanGAS inh = SKKanGAS growth inhibition. S. pyogenes SKKanGAS, kanamycin growth, BacTiter-Glo, 6 h. inhibition, % at 7.5 µM. hit rate 1.3% among 300,000. AID 1662;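 active = mean replicate score, as percent of positive control median, at least 50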;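 note: strain carries kanamycin resistance gene driven by streptokinase promoter and grows in 40 µg/ml kanamycin; loss of luminescence reflects streptokinase promoter inhibition or plain growth inhibition; 0% = median of DMSO wells and 100% = positive control at its reference dose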
tim10-1 inh = growth inhibitors of tim10-1 mutant yeast; S. cerevisiae tim10-1 ts strain growth, BacTiter-Glo, 24 h; inhibition, % at 20 µM; hit rate 2.2% among 330,000; AID 463190;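 active = inhibition of at least 40%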;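 note: mutant grown at 25 °C; 0% = DMSO wells with yeast and 100% = wells holding no yeast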
* hit, by the source's call; / = no result given.

SMILES | tim23-1 inh | TIM10 inh | PfHsp90 yeast 2 | SKKanGAS inh | tim10-1 inh
CC(=O)c1cccc(NC(=O)COC(=O)CC2CC3CCC2C3)c1 (centres undefined) | 41 | 31 | -4 | / | -12
O=C(CNC(=O)c1ccco1)NCc1nc2ccccc2[nH]1 | 3 | 3 | -24 | 51* | 1
COC(=O)c1ccccc1NC(=S)NC(=O)COc1ccc(C)cc1 | 3 | 9 | -23 | 7 | -2
O=C(NC(=S)Nc1ccc(Cl)c(C(=O)O)c1)c1cccc(COc2ccccc2)c1 | 30 | 18 | -2 | 56* | 18
Cc1ccccc1C(=O)Oc1cccc(Nc2ncnc3ccccc23)c1 | 2 | 8 | 8 | 75* | 38
CC1CCCCC1NC(=O)Cn1cc([N+](=O)[O-])ccc1=O (centres undefined) | 16 | 6 | -11 | / | 5
Cc1nn(CC(=O)Nc2cccnc2)c(=O)c2ccccc12 | -8 | -5 | -4 | -3 | 12
CC(=O)NCCn1c(SCc2ccccc2C)nc2ccccc2c1=O | 34 | 13 | 26 | 4 | 22
COc1cc(-c2ccc(NC(=O)NC3CC3)c(OC)c2)ccc1NC(=O)NC1CC1 | -16 | -7 | / | 55* | -16
COc1ccc(/C=C2\Sc3ccc(C(=O)N4CCc5ccccc5C4)cc3N(C)C2=O)cc1 | 2 | -7 | / | 103* | -1
COc1cc(/C=C2/SC(=NCc3ccccc3)N(Cc3ccccc3)C2=O)ccc1O | -3 | 4 | -24 | 85* | 5
CCOc1ccc(NC(=O)C2CCN(C(=O)C3CC(=O)N(c4ccc(C)cc4)C3)CC2)cc1 (centres undefined) | 20 | 1 | -1 | -1 | 27
Cc1ccc(S(=O)(=O)Nc2ccc3cc([N+](=O)[O-])ccc3c2[N+](=O)[O-])cc1 | / | / | 111* | / | /
CC1(C)S[C@@H]2[C@H](NC(=O)[C@H](N)c3ccccc3)C(=O)N2[C@H]1C(=O)OC1OC(=O)c2ccccc21 (some centres undefined) | -6 | 9 | -4 | / | -11
C[C@H]1[C@H](C)CC[C@]2(C(=O)O)CC[C@]3(C)C(=CC[C@@H]4[C@@]5(C)CC[C@H](O)C(C)(C)[C@@H]5CC[C@]43C)[C@H]12 | -10 | -4 | 10 | 107* | -11
Cn1c(CS(=O)Cc2c(Cl)cccc2Cl)nnc1SCc1c(Cl)cccc1Cl (centres undefined) | 39 | 35 | -3 | -3 | 32
COc1c(N2CCNC(C)C2)c(F)cc2c(=O)c(C(=O)O)cn(C3CC3)c12 (centres undefined) | 3 | 3 | / | 105* | -9
O=C(CC(O)(CC(=O)OCc1ccccc1)C(=O)OCc1ccccc1)OCc1ccccc1 | / | / | 21 | / | /
Cc1ccc(-c2nnc(N3CCN(S(C)(=O)=O)CC3)c3ccccc23)cc1 | 22 | 23 | 5 | 12 | 20
COc1cc(OC)cc(-c2c(-c3cccs3)c3cc(-c4ccc(N(C)C)nc4)ccc3n2C)c1 | 10 | -3 | 29 | / | 7
CCC1(C)Cc2ccccc2-c2nc(-c3ccccc3)oc(=O)c21 (centres undefined) | 3 | 4 | / | 54* | 15
COCCCn1c(N)c(-c2nc3ccccc3n2C)c2nc3ccccc3nc21 | 28 | 28 | 44 | 9 | 10
COC(=O)CSc1nnc(NC(=O)C2CC(=O)N(c3ccc(F)cc3)C2)s1 (centres undefined) | 15 | 2 | -2 | 50* | 22
CCc1ccc(/C=C/C(=O)c2cc(Br)ccc(=O)c2O)cc1 | 12 | 16 | 66 | 106* | 18
Cc1nc(N/N=C\c2ccc3c(c2)OCO3)sc1C | 25 | 6 | 23 | 53* | 0
SMILES | tim23-1 inh | TIM10 inh | PfHsp90 yeast 2 | SKKanGAS inh | tim10-1 inh
CC1(C)S[C@@H]2[C@H](NC(=O)C(NC(=O)N3CCNC3=O)c3ccccc3)C(=O)N2[C@H]1C(=O)O (some centres undefined) | 8 | -11 | 12 | 114* | 16
O=c1cc(-c2ccccc2)nc(Sc2ccc([N+](=O)[O-])cc2[N+](=O)[O-])[nH]1 | 28 | -13 | 0 | 2 | 21
CCCOc1ccc(/C=N/NC(=S)Nc2ccccc2[N+](=O)[O-])c(O)c1 | / | / | / | 102* | /
O=C(CSc1ccccc1)Nc1ccc2c(c1)OCCO2 | 24 | -9 | -21 | 0 | -10
Nc1c(-c2ccccc2)c(CSc2nc3ccccc3[nH]2)nn1-c1cccc(Cl)c1 | 29 | 24 | -30 | 103* | 24
C/C(=N\NC(=S)NC1CCCCC1)c1ccc(C#N)cc1 | 23 | 28 | -41 | -4 | 28
CCSc1nnc2ccc(-c3cccs3)nn12 | 10 | 4 | 14 | -13 | -10
Cn1c(=O)[nH]c(=O)c2c1nc(N1CCC(Cc3ccccc3)CC1)n2Cc1ccccc1 | 15 | 7 | -6 | 53* | 24
Cc1ccc(S(=O)(=O)ON=C2CCN(S(=O)(=O)c3ccccc3)CC2)cc1 | -15 | 0 | 2 | -2 | 10
CC(NC(=O)CNC(=O)c1ccccc1F)c1ccc(-n2ccnc2)cc1 (centres undefined) | -6 | 5 | 9 | / | 20
O=C(Nc1ccc(Cl)cc1)c1cc2c(cc1O)[nH]c1ccccc12 | 7 | 15 | 6 | 100* | 8
Cc1ccc(N=Nc2ccc(O)c3ncccc23)cc1C | 18 | 0 | -58 | 88* | 38
CCN(C[C@H]1N[C@@](C)(C(=O)OC)[C@H]2C(=O)N(C)C(=O)[C@@H]12)C(=O)C1CCCCC1 | -7 | 8 | 13 | / | -15
CCOC(=O)c1cnn(-c2nc(-c3ccccc3)cs2)c1C(F)(F)F | 35 | 31 | -62 | 71* | 31
Cc1nc(-n2[nH]c3c(c2=O)CCCC3)[nH]c(=O)c1Cc1ccccc1 | -5 | 7 | 71 | 95* | 14
O=C(O)c1ccc(N=N/C(=N\Nc2ccc(C(=O)O)cc2)c2ccccc2)cc1 | 25 | 10 | 12 | 22 | 5
CCSc1n[nH]c2nc3c(c(=O)n12)C1(CCCCC1)Cc1ccccc1-3 | 34 | 9 | -44 | -6 | 28
CC(C)C[C@@H](CNCC(=O)[C@H](Cc1ccccc1)NC(=O)c1[nH]cnc1C(=O)N[C@H](CN)CC(C)C)NC(=O)c1nc[nH]c1C(=O)N[C@@H](CC(=O)O)C(=O)O | / | / | -42 | / | /
COc1ccc(C(=O)NCCNc2nc3ccc(C)cc3cc2C#N)cc1OC | 12 | -12 | -1 | -10 | -3
O=C(OCC(=O)N1CCc2ccccc21)[C@@H]1CC(O)CN1S(=O)(=O)c1ccccc1[N+](=O)[O-] (some centres undefined) | 17 | 6 | 7 | / | -1
CCc1nc2ccccc2c(=O)n1/N=C/c1ccc(Cl)cc1 | 16 | 15 | 12 | 1 | 14
Cc1ccc(OCc2ccc(C(=O)NN)o2)cc1C | 28 | -4 | 0 | 1 | 17
CCC(ONc1ccccc1C(F)(F)F)(C(=O)NN(C)C)c1ccccc1 (centres undefined) | 10 | -5 | 13 | / | -73
